Measured values: PubChem BioAssay (NCATS)
Results filed as inconclusive are left out. Calls of active or inactive are those of the source. Calls follow the shape of the dose curve; as a rule, active = well fitted curve in the direction sought with a large enough effect; inconclusive = small, poorly fitted or top-dose-only effect, or another doubt; inactive = no such curve, though single readings can be large or run the other way.

assay: KB-8-5-11 P-gp reporter qHTS against the NCATS DSHEA and TCM libraries (AID 1919977); details: KB-8-5-11 cells; series mostly up to 26.1 µM
Text: Assay Development and Screening Technology Laboratory (ADST)
National Center for Advancing Translational Sciences (NCATS), Rockville, MD
National Institute of Health (NIH), Bethesda, Maryland
Dietary Supplements and Natural Products have minor oversight of their safety and efficacy. We assembled a collection of Dietary Supplements and Natural Products (DSNP) as well as Traditional Chinese Medicinal (TCM) Plant extracts, which were screened against an in vitro panel of assays, including a liver cytochrome p450 enzyme panel, CAR/PXR signaling pathways, and P-gp transporter assays, to assess their activity. This pipeline facilitated the interrogation of Natural Product-Drug Interaction (NaPDI) through prominent metabolizing pathways. In addition, we compared the activity profiles of the DSNP/TCM substances with those of an approved drug collection. Many of the approved drugs have well-annotated mechanisms of action (MOA) while the MOAs for most of the DSNP and TCM samples remain unknown. Based on the premise that compounds with similar activity profiles tend to share similar targets or MOA, we clustered the library activity profiles to identify overlap with the NCATS Pharmaceutical Collection to predict the MOAs of the DSNP/TCM substances. Overall, we highlight four significant bioactivity profiles (measured by p-values) as examples of this prediction. To assess broad cytotoxicity, we employed screening against a HepG2 cell line. In addition, transporter-mediated drug interactions are utilized in the characterization of DDIs using a P-glycoprotein (P-gp) assays. To profile potential P-gp activity, a differential cell viability was measured against two cell lines: a parental KB-3-1 human cervical adenocarcinoma cell line and the drug-resistant subline KB-8-5-11 that overexpresses P-gp.
To this end, we profiled both collections for potential CAR and/or PXR activity, employing a previously published 1536-well qHTS assay.
[1] Lee TD, et al. A High-Throughput Screen of a Library of Therapeutics Identifies Cytotoxic Substrates of P-glycoprotein. Mol Pharmacol. Nov 2019;96(5):629-640. doi:10.1124/mol.119.115964
PROTOCOL TABLE (as described by Inglese J, Shamu CE and Guy RK. 2007)
SEQUENCE No. (e.g., 1, 2, 3, etc.); PARAMETER (e.g., Cells, Incubation, Reagent, etc.); VALUE; DESCRIPTION.
1; Cells; 5 uL; KB-8-5-11 cells, white solid-bottom tissue treated Greiner plate.
2; Incubation; 4 hrs; 37C, 95% humidity, 5% CO2.
3; Compounds and control; 23 nL; Kalypsis pin tool (Wako USA) equipped with a 1536-well pin head to transfer to the assay plates.
4; Incubation; 72 hrs; 37C, 95% humidity, 5% CO2.
5; Reagent; 2.5 uL; CellTiter-Glo.
6; Centrifuge; 1000 RPM; 15 seconds.
7; Incubation; 30 min; room temperature.
8; Read; Luminescence; ViewLux plate reader.
NOTES (numbers refer to Sequence numbers above)
1. P-gp-overexpressing subline KB-8-5-11 were maintained in DMEM (Thermofisher catalog #11965) with 10% FBS and 1% penicillin/streptomycin at 37C in 5% CO2. For KB-8-5-11 cells, colchicine was added to the medium at a concentration of 100 ng/ml (after initial cell attachment). For the screen, assay medium was identical to culture medium except for KB-8-5-11, where colchicine was excluded from the medium. Briefly, 5 uL of cells at 1 x 10^5 cells/mL (500 cells/well) were dispensed into a 1536-well white solid-bottom tissue treated plate (Greiner Bio-One) using a Multidrop Combi dispenser.
2. Plates were incubated at 37C, 95% humidity, 5% CO2 for ~4 hours to allow for cell attachment.
3. Compounds and intraplate control (Bortezomib; final concentration range 228 pM - 7.5 uM) were transferred (16 nL) via pintool (Wako Automation), for a final concentration of 15.6 nM - 30.0 uM (most substances).
4. Plates were incubated for ~72 hours at 37C, 95% humidity, 5% CO2.
5. Plates were then dispensed with 2.5 uL of CellTiter-Glo.
6. The assay plates were centrifuged for 15 seconds at 1,000 RPM's.
7. The plates were incubated for 30-minute at room temperature.
8. […]

SMILES	outcome
CC(=O)C1=C(O)C=C2Oc3c(C(C)=O)c(O)c(C)c(O)c3[C@]2(C)C1=O	inactive
C=C(CO)C(=O)O[C@H]1CC(=C)[C@@H]2C[C@H](O)C(=C)[C@@H]2[C@H]2OC(=O)C(=C)[C@@H]21	inactive
Cc1ncc(C[n+]2csc(CCO)c2C)c(N)n1	inactive
CCCCCCCCCCCCCC(=O)OCC(O)CO (stereo unspecified)	inactive
O=C(O)/C=C/c1ccc(O)c(O)c1	inactive
COc1cc(O)c2c(c1)C(=O)c1cc(C)cc(O)c1C2=O	inactive
O=C(/C=C/c1ccc(O)c(O)c1)OC(Cc1ccc(O)c(O)c1)C(=O)O (stereo unspecified)	inactive
CC(C)(CO)[C@@H](O)C(=O)NCCC(=O)O	inactive
CC(C)c1ccc(C=O)cc1	inactive
O=C(O)c1ccccc1	inactive
CC1=CCC(=C(C)C)CC1	inactive
C=C1C[C@@]23CC[C@H]4[C@@](C)(CCC[C@@]4(C)C(=O)OC4OC(CO)C(O)C(O)C4O)[C@@H]2CC[C@]1(OC1OC(CO)C(O)C(O)C1OC1OC(CO)C(O)C(O)C1O)C3 (stereo partly specified)	inactive
C=C(C)[C@@H]1CC=C(C=O)CC1	inactive
O=c1cc(-c2ccc(O)c(O)c2)oc2cc(O)cc(O)c12	inactive
C=CC(=C)CCC=C(C)C	inactive
CC(C)=CCC(O)/C(C)=C/CO[C@@H]1O[C@H](CO)[C@@H](O)[C@H](O)[C@H]1O (stereo partly specified)	inactive
O=c1cc(-c2ccc(O)cc2)oc2cc(O)cc(O)c12	inactive
CCCCCCCCCC(=O)O	inactive

SMILES	outcome
Cc1cc2nc3c(=O)[nH]c(=O)nc-3n(CC(O)C(O)C(O)CO)c2cc1C (stereo unspecified)	inactive
CCCCCC(=O)CC	inactive
O=c1c(-c2ccc(O)cc2)coc2cc(O[C@@H]3O[C@H](CO)[C@H](O)[C@H](O)[C@H]3O)ccc12	inactive
O=C(O)/C=C/c1ccccc1	inactive
O=C(/C=C/c1ccc(O)c(O)c1)O[C@@H]1C[C@](O)(C(=O)O)C[C@@H](O)[C@H]1O	inactive
CCCCCCCCCCCC(=O)OCC(O)CO (stereo unspecified)	inactive
CCCCCCCC(=O)O	inactive
C[C@@]12C[C@@]3(O)O[C@@H](O1)[C@]1(COC(=O)c4ccccc4)[C@@H]3C[C@@]12O[C@@H]1O[C@H](CO)[C@@H](O)[C@H](O)[C@@H]1O	inactive
CC(=O)O[C@@H]1C[C@@H](C)[C@](O)(CCC2=CC(=O)OC2)[C@@]2(C)CCCC(C)(C)C12 (stereo partly specified)	inactive
COc1ccc(C(C)=O)c(O)c1	inactive
COc1ccc(-c2coc3cc(O)ccc3c2=O)cc1	inactive
C=C(C)[C@H]1CC=C(CO)CC1	inactive
C=C/C(C)=C/C/C=C(\C)CCC=C(C)C	inactive
O=C1c2c(O)cccc2[C@@H]([C@@H]2O[C@H](CO)[C@@H](O)[C@H](O)[C@H]2O)c2cc(CO)cc(O)c21	inactive
CC(=O)OC/C=C/c1ccccc1	inactive
CCCCCCCCCC=O	inactive
C[N+](C)(C)CCO	inactive
CC1=CCC(O)(C(C)C)CC1 (stereo unspecified)	inactive
